High-throughput results: PubChem BioAssay, National Center for Advancing Translational Sciences (NCATS)
Gal4-VP16 FLuc: VP16 counterscreen qHTS for inhibitors of ROR gamma transcriptional activity | Drosophila S2 Gal4-VP16 UAS-luciferase, luminescence, 20 h | Potency, µM (titrated, usually from 53.6 µM), without a hit: top-dose activity, negative = inhibition, usual class: inhibitors | hit rate 3.5% among 310,000;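 also: Gal4-VP16 expression switched on by copper sulfate through the metallothionein promoter; % is scaled to controls: 0 for no effect and ±100 for the full control effect; nearly all actives have a fitted effect of over 50% in size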
RORgamma inh: qHTS for inhibitors of ROR gamma transcriptional activity; Nuclear receptor ROR-gamma (Mus musculus), P51450; Drosophila S2 Gal4-RORgamma UAS-luciferase reporter, 20 h; Potency, µM (doses to about 53.6 µM), for the others: top-dose activity change, negative = inhibition, actives largely listed as inhibitors; hit rate 5.4% among 310,000; also: % is scaled to controls: 0 for no effect and ±100 for the full control effect; nearly all actives have a fitted effect of over 60% in size
Target sequence (P51450 whole entry, looked up, the tested form may be a part): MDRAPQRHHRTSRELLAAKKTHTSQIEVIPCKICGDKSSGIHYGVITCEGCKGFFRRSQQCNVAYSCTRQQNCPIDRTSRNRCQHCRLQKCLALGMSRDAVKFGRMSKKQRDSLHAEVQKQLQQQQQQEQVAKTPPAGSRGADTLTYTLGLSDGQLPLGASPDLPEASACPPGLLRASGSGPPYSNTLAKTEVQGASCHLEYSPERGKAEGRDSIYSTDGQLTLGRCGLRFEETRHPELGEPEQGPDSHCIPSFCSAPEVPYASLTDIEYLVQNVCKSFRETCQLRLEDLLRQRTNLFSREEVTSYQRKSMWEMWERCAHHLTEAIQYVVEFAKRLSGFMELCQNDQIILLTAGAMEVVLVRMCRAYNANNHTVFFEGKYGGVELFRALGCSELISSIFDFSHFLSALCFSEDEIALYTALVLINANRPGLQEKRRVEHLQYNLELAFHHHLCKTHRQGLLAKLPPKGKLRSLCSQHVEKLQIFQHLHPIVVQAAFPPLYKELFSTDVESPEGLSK
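Stably transfected Drosophila Schneider cells are the test system, with ROR gamma fused to Gal4 and luciferase under UAS control; luminescence is read after 20 hr of 700 uM copper sulfate induction at ambient temperature.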
TGFb SMAD3 inh: qHTS for Inhibitors of TGF-b; HepG2 CAGA-GFP TGF-b/SMAD3 reporter, GFP fluorescence, 18 h; TGF-beta stimulated, 500 pg/mL final; AID 588855, 2011; hit rate 1.2% among 410,000; Potency, µM (top dose mostly 46.1 µM), without a hit: at the top dose activity, negative = inhibition, hits mostly inhibitors; also: % is scaled to controls: 0 for no effect and ±100 for the full control effect; nearly all actives have a fitted effect of over 65% in size
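Inhibition of TGF-beta-driven CAGA-GFP reporter expression in HEPG2 cells is measured by cellular GFP fluorescence after 18 h stimulation with 500 pg/mL recombinant TGF-beta in 1% FBS medium at 37 degrees C.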
ATXN2 expr inh: Primary qHTS for Inhibitors of ATXN expression; HEK-293 ATXN2-luciferase reporter, luminescence, 24 h; Potency, µM (top dose mostly 57 µM), for inactives: at the top dose activity change, negative = inhibition, hits mostly inhibitors; hit rate 0.72% among 360,000; AID 1745845, 2022; also: % is scaled to controls: 0 for no effect and ±100 for the full control effect; nearly all actives have a fitted effect of over 55% in size
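qHTS (up to 57 uM final) was run with 24 h compound exposure of reporter cells at 37 °C. Each well was multiplexed: SteadyGlo luminescence measured ATXN2-luciferase expression after a fluorogenic Gly-Phe-AFC viability readout (25 uM final).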
HepG2 viability: qHTS for Inhibitors of TGF-b: Cytotox Counterscreen; HepG2 CAGA-GFP viability, ATP luminescence, 18 h; Potency, µM (top dose mostly 46.1 µM), without a hit: top-dose activity change, negative = cytotoxicity, actives largely listed as cytotoxic; hit rate 0.76% among 410,000
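HepG2 CAGA-GFP cells (1000/well, DMEM with 1% FBS) received compound, then TGF-beta at 500 pg/mL final, and were incubated 18 hours at 37 degrees C. Viability was read by CellTiter-Glo luminescence. Media-only wells were set as complete cell-killing and DMSO as no toxicity.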
ATXN viability: Viability Counterscreen for Primary qHTS for Inhibitors of ATXN expression. S2 cells (HEK-293 line with an ATXN2-luciferase reporter) viability, CellTiter-Fluor protease fluorescence, 24 h. Potency, µM (highest dose often 56.7 µM), hits mostly cytotoxic. hit rate 0.49% among 400,000. AID 651635, 2014; also: nearly all actives have a fitted effect of over 40% in size
Numbers without * were called inactive; i = inactive; ? = inconclusive; · = no result given; [ ] = another dose, or the depositor's remark. A selection: hits, their analogues and other compounds. The true share with any hit is near 6.1%. Calls follow the shape of the dose curve; as a rule, active = well fitted curve in the direction sought with a large enough effect; inconclusive = small, poorly fitted or top-dose-only effect, or another doubt; inactive = no such curve, though single readings can be large; an effect the other way counts as inactive or inconclusive. Potency is read from the fitted curve at half-maximal effect.

SMILES	Gal4-VP16 FLuc	RORgamma inh	TGFb SMAD3 inh	ATXN2 expr inh	HepG2 viability	ATXN viability
CCc1ccc(S(=O)(=O)/N=C2\C=C(NS(=O)(=O)c3ccccc3)C(=O)c3ccccc32)cc1	-3%	-19%	?	-21%	-60%	?
NCCCCCc1nnc(SCc2cccc(Cl)c2)o1	2.8µM*	5.6µM*	-1%	-18%	-7%	i
CCOC(=O)c1noc2nc(C)n(CC(=O)Nc3cc(Cl)ccc3OC)c(=O)c12	·	·	5%	-3%	0%	i
COc1ccc(CNC(=O)CCS(=O)(=O)c2ccc(Br)cc2)cc1	1%	0%	4%	4%	9%	i
COc1ccc(-n2c(=S)[nH]c3sc(-c4ccccc4)cc3c2=O)c(OC)c1	7.1µM*	3.5µM*	-9%	-8%	10%	i
Cc1ccc([C@H]2C[C@H](O)[C@@H](n3cc(-c4ccc(F)cc4)nn3)CN2Cc2cccs2)cc1	·	·	3%	?	-25%	?
NC(=S)Nc1nc2ccccc2s1	3.5µM*	?	?	·	8%	i
Cc1cccnc1CN1CCN(C(=O)c2cc(COc3ccc4ncccc4c3)on2)CC1	?	?	?	-35%	-1%	i
COc1ccccc1/C=C/C=N/n1c(C)nnc1C	1%	-32%	-5%	33%	0.89µM*	?
COc1ccc(-c2cn3c(n2)sc2cc(C(=O)Nc4cccc(SC)c4)ccc23)cc1	·	·	-7%	·	-16%	·
C=CCc1cccc(/C=N/NC(=O)CNc2ccccc2OC)c1O	-2%	1.3µM*	13µM*	?	-24%	i
C=CCNC(=S)NNc1nc(N2CCCC2)nc(N2CCCC2)n1	18µM*	2.2µM*	-19%	·	0%	i
CCn1c(O)c(N=NC(=S)NCC2CCCO2)c2ccccc21 (centres undefined)	1.8µM*	0.28µM*	10µM*	·	-67%	·
CC(C)CC(=O)NC(=S)Nc1cc(C(F)(F)F)ccc1N1CCOCC1	7.1µM*	7.9µM*	-8%	-12%	-13%	i
COc1ccc(Nc2nc3ccccc3nc2NS(=O)(=O)c2ccc(NC(C)=O)cc2)cc1	3%	20%	-29%	24%	16%	i
CCOc1ccc(C2CC(=O)Nc3c2c(=O)[nH]c2ncnn32)cc1 (centres undefined)	·	·	7%	10%	-4%	i
Cc1ccc(S(=O)(=O)c2cn(Cc3ccccc3Cl)c3ccc(F)cc3c2=O)cc1	·	·	0%	-9%	-16%	i
COc1ccc(C(=O)NC(=S)N2CC(C)OC(C)C2)cc1OC (centres undefined)	?	7.9µM*	-5%	-3%	-6%	i
Cc1[nH]n(-c2ccccc2)c(=O)c1/C=N/N1C(=O)c2cccc3cccc(c23)C1=O	?	7.1µM*	?	?	-62%	?
Cc1cc(N/N=C/c2cccc(Cl)c2)nc(NCc2ccccc2)n1	?	?	20µM*	?	10µM*	?
CCc1cccc(NC(=O)NC(=O)Cn2nnc(C(=O)OC)c2C(=O)OC)c1	-4%	-9%	11%	-3%	1%	i
O=C(CCBr)Nc1cccc2cccnc12	·	·	0%	·	-8%	·
CC[C@H](C)[C@H](NC(=O)[C@H](Cc1ccc(O)cc1)NC(=O)CNC(=O)[C@@H]1CCCN1C(=O)[C@H](CC(=O)O)NC(=O)[C@@H](N)CS)C(=O)NCC(=O)N[C@@H](CO)C(=O)N[C@@H](CCCN=C(N)N)C(N)=O	1%	0%	·	·	·	·
C/C(=N\NC(=O)c1cccc(Br)c1)c1ccccn1	0.028µM*	0.1µM*	?	?	-35%	?
CCOc1ccc(OCC)c(NC(=O)c2nnn(CC(=O)Nc3cc(Cl)ccc3OC)c2N)c1	·	·	?	?	-6%	10µM*
SMILES	Gal4-VP16 FLuc	RORgamma inh	TGFb SMAD3 inh	ATXN2 expr inh	HepG2 viability	ATXN viability
CCOC(=S)NC(=O)c1sc2ccccc2c1Cl	5.6µM*	1.3µM*	-16%	-7%	-21%	i
CCN1CCc2c(sc(NC(=O)c3ccc(S(=O)(=O)N(C)C4CCCCC4)cc3)c2C(N)=O)C1	·	·	?	?	11µM*	i
CC(C)(C)N1C(=O)[C@@H]2[C@H]3C(=CC[C@H]2C1=O)C(=O)[C@H]1O[C@H]1[C@H]3O	?	1.4µM*	·	·	·	·
Cc1ccc(-c2nnc(SCC(=O)NCc3ccccc3)o2)cc1	·	·	2%	21%	-6%	i
Cc1ccc(C(=O)NCCN2C3=NC[C@H](Cc4ccc(O)cc4)N3C[C@H]2Cc2ccc(O)cc2)cc1Br	-22%	-6%	-12%	10%	-19%	i
Cc1ccc(C)c(N(CC(=O)NC2CCCC2)C(=O)c2oc(C(C)(C)C)cc2C)c1	-8%[0.365 µM]	?	?	?	22µM*	?
Cn1cccc1/C=N\NC(=O)C1COc2ccccc2O1 (centres undefined)	9%	-33%	13%	·	5%	i
CC1CCc2sc(-c3n[nH]c(=S)o3)cc2C1 (centres undefined)	?	?	3%	-4%	3%	i
CCOC(=O)C1CCCN(C(=O)c2cc3c(Cl)nc4ccccc4c3s2)C1 (centres undefined)	·	·	-24%	14µM*	-39%	?
CCN(CC(=O)Nc1ccc(C(=O)Nc2ccc(OC)cc2)cc1)Cc1nc2ccccc2c(=O)[nH]1	?	3.2µM*	-13%	·	-35%	?
CCNc1nc(NCC)nc(N/N=C/c2ccc(Br)cc2)n1	-16%	18µM*	6%	-27%	-4%	i
Cc1cc(C)cc(NC(=O)C2CCN(S(=O)(=O)c3ccc4c(c3)NC(=O)C(C)S4)CC2)c1 (centres undefined)	-6%	36%	?	-38%	-19%	?
CC(C)OCCCn1c(-c2ccc(Br)cc2)c[nH]c1=S	2.8µM*	1µM*	-10%	17%	-16%	i
O=C(Nn1cc(C(=O)Nc2ccc(F)cc2F)c2ccccc2c1=O)c1cnccn1	?	11µM*	-8%	?	-30%	?
Cc1nn(S(=O)(=O)c2ccc(C(C)(C)C)cc2)c(C)c1S(=O)(=O)N1CCC(C)CC1	·	·	-2%	-1%	-4%	i
CCOC(=O)c1c(NC(=O)CCC(=O)O)sc2c1CC(C)(C)OC2	1%	?	4%	2%[11.3 µM]	-5%	i
CC(C)CO/N=C1/C[C@@H](O)[C@@H](O)[C@@H]2[C@H]3C(=O)N(c4ccc(F)cc4F)C(=O)[C@@H]3CC[C@H]12	-5%[10 µM]	-8%[10 µM]	·	·	·	·
